Laboratory results taken from PubChem BioAssay (EPA / NIEHS).
Inconclusive results are not listed. Active and inactive are the calls of the source. Rule for the calls: active = hit-call score of the fitted dose curve at least 0.9, where 1 is the maximum; inconclusive = response in the unintended direction; inactive = score below 0.9.

Test: ACEA_AR_antagonist_AUC_viability: ACEA Biosciences xCELLigence Real-Time Cell Analysis on Androgen Receptor Antagonism for Viability (AID 2283776);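 note: area under impedance growth curve at 80 h after dosing as viability; hits lower the growth signal relative to DMSO meaning cytotoxicity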
Experimental: ACEA_AR_antagonist is a cell-based, single-readout assay that uses 22Rv1, a human prostate cancer cell line, with measurements taken at 80 hours after chemical dosing in a 384-well plate, although TO5 and TO6 (mc0.srcf) used a 96-well plate. Differences in plate size can be ignored given data normalization.ACEA_AR_80hr is one of two assay component(s) measured or calculated from the […] assay. It is designed to make measurements of real-time cell-growth kinetics, a form of growth reporter, as detected with electrical impedance signals by Real-Time Cell Electrode Sensor (RT-CES) technology.Data from the assay component ACEA_AR_antagonist_AUC_viability was analyzed in the positive analysis fitting direction relative to DMSO as the negative control and baseline of activity. Using a type of growth reporter, loss-of-signal activity can be used to understand changes in the viability. Furthermore, this assay endpoint can be referred to as a secondary readout, because this assay has produced multiple assay endpoints where this one serves a viability function. To generalize the intended target to other relatable targets, this assay endpoint is annotated to the cell cycle intended target family, where the subfamily is cytotoxicity.
The xCELLigence system Multi-E-Plate stations were used to measure the time-dependent response to chemicals. Each compound was tested in an eight-point, 1:4 serial dilution series starting at a maximum final concentration of 100 uM. A maximum starting concentration of 0.5% DMSO was present in the 100 uM chemical samples and was diluted along with the test article dilution series. The screen was performed in biological duplicate using two separate, 96-well, E-Plates 96 for each dilution series (n = 2). Positive controls (MG132 and testosterone) and a negative control (assay media) were tested in quadruplicate on each testing plate. Then, 0.5% and 0.125% DMSO were tested in duplicates in each plate to serve as solvent controls for the 2 highest concentrations of testing compounds: 100 uM and 25 uM. Reference compounds were tested with 8 concentrations with 1:5 serial dilutions. All screening was carried out by ACEA Biosciences, Inc. (San Diego, CA). 22Rv1 cells purchased from ATCC were maintained in media supplemented with 10% fetal bovine serum (FBS). Before screening, 22Rv1 cells were preconditioned in assay medium. Cells were then detached and seeded in E-Plates 96 in assay medium. After overnight monitoring of growth once every hour, compounds were added to […] cells and remained in the medium until the end of the experiment. Cellular responses were then recorded once every 5 min for the first 5 h, and once every hour for an additional 100 h.

Row | SMILES | AC50 | outcome
1 | O=C(Nc1ccc([N+](=O)[O-])cc1Cl)c1cc(Cl)ccc1O | 0.821 µM (active) | –
2 | CCCCCCC(C)OC(=O)COc1nc(F)c(Cl)c(N)c1Cl (stereo not given) | 17.8 µM (active) | –
3 | CCCCOC(=O)C(C)Oc1ccc(Oc2ccc(C(F)(F)F)cn2)cc1 (stereo not given) | 50 µM (active) | –
4 | c1ccc(Nc2ccccc2)cc1 | – | inactive
5 | CCCCC(CC)COC(=O)c1ccccc1C(=O)O (stereo not given) | – | inactive
6 | CC(C)(C)[C@@H](O)[C@@H](Cc1ccc(Cl)cc1)n1cncn1 | 24.1 µM (active) | –
7 | Cc1nn(C)c(Oc2ccccc2)c1C=NOCc1ccc(C(=O)OC(C)(C)C)cc1 | 13.8 µM (active) | –
8 | CCOC(=O)c1ccc(O)cc1 | – | inactive
9 | Oc1ccc(C(c2ccc(O)cc2)C(Cl)(Cl)Cl)cc1 | 17 µM (active) | –
10 | CC(C)(c1ccc(O)cc1)c1ccc(O)cc1 | 40.9 µM (active) | –
11 | CCCN(CCC)c1c([N+](=O)[O-])cc(C(F)(F)F)c(N)c1[N+](=O)[O-] | 35 µM (active) | –
12 | N[C@@H](Cc1cc(I)c(Oc2ccc(O)c(I)c2)c(I)c1)C(=O)O | 9.7 µM (active) | –
13 | CSC(=O)c1cccc2nnsc12 | – | inactive
14 | COCCO | – | inactive
15 | CCOC(=O)COc1cc(-n2ncc(C(F)(F)F)c(C)c2=O)c(F)cc1Cl | – | inactive
16 | COC(=O)c1ccccc1C(=O)O | – | inactive
17 | O=C(O)C1(C(=O)Nc2ccc(Cl)cc2Cl)CC1 | 50 µM (active) | –
18 | CCNc1nc(N)nc(Cl)n1 | – | inactive
19 | CCCOC(=O)NCCCN(C)C | – | inactive
20 | OB(O)O | – | inactive

Row | SMILES | AC50 | outcome
21 | O=C(O)c1ccccc1 | – | inactive
22 | CCOC(=O)C(C)Oc1ccc(Oc2cnc3cc(Cl)ccc3n2)cc1 (stereo not given) | – | inactive
23 | CC(=O)[C@H]1CC[C@H]2[C@@H]3CCC4=CC(=O)CC[C@]4(C)[C@H]3CC[C@]12C | – | inactive
24 | CC1(C)C(C=C(Cl)Cl)C1C(=O)OCc1cccc(Oc2ccccc2)c1 (stereo not given) | 34.2 µM (active) | –
25 | CCOC(=O)C(C)Oc1ccc(Oc2nc3ccc(Cl)cc3o2)cc1 (stereo not given) | 36.4 µM (active) | –
26 | N#CSCSc1nc2ccccc2s1 | 15.7 µM (active) | –
27 | CCN(Cc1c(F)cccc1Cl)c1c([N+](=O)[O-])cc(C(F)(F)F)cc1[N+](=O)[O-] | 25 µM (active) | –
28 | O=C(c1ccc(O)cc1O)c1ccc(O)cc1O | – | inactive
29 | C#CCOC(=O)[C@@H](C)Oc1ccc(Oc2ncc(Cl)cc2F)cc1 | 23.1 µM (active) | –
30 | CCCOC(=O)c1ccc(C(=O)OCCC)nc1 | – | inactive
31 | CCCCC(CC)CN1C(=O)C2C3C=CC(C3)C2C1=O (stereo not given) | 56.8 µM (active) | –
32 | CCOC(=O)NCCOc1ccc(Oc2ccccc2)cc1 | 27.2 µM (active) | –
33 | CCN(CC)C(=O)c1cccc(C)c1 | – | inactive
34 | COc1c(Cl)ccc(Cl)c1C(=O)O | – | inactive
35 | C[C@]12C[C@H](O)[C@H]3[C@@H](CCC4=CC(=O)CC[C@@]43C)[C@@H]1CC[C@@H]2C(=O)CO | – | inactive
36 | CC(=O)S[C@@H]1CC2=CC(=O)CC[C@]2(C)[C@H]2CC[C@@]3(C)[C@@H](CC[C@@]34CCC(=O)O4)[C@H]12 | 35.4 µM (active) | –
37 | CCCCCOC(=O)COc1cc(N2C(=O)C3=C(CCCC3)C2=O)c(F)cc1Cl | 77.8 µM (active) | –
38 | CCC(C)OC(=O)N1CCCCC1CCO (stereo not given) | – | inactive
39 | COC(=O)CSc1cc(N=c2sc(=O)n3n2CCCC3)c(F)cc1Cl | – | inactive
40 | CCSC(=O)N(CC(C)C)CC(C)C | – | inactive
